Sampled rows, rich in hits. Any-hit rate of the full collection: about 1.8%.
PriA SSB inh: blocks PriA binding to SSB C-terminal tail; inhibition, % at 33 µM; AlphaScreen SSBct-PriA binding, biotinylated peptide; hit rate 0.6% among 430,000; in the data active means inhibition mostly above about 37%, no sharp cut-off; inactive means mostly below about 20%
DUSP3 inh: DUSP3 (human) phosphatase inhibition; AID 1654; hit rate 0.52% among 290,000; P51452; inhibition, % at 13.3 µM; recombinant VHR phosphatase, pNPP absorbance; in the data active means inhibition above about 50%
Target sequence (P51452 whole entry, looked up): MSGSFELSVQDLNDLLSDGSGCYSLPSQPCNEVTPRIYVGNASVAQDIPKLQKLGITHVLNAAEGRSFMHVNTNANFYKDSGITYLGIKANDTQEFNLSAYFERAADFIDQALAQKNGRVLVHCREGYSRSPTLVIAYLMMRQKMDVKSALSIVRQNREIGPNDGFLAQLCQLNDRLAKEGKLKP
Mtb hypoxia inh: inhibitors of hypoxia-regulated fluorescent reporter in Mycobacterium tuberculosis; hit rate 0.1% among 300,000; AID 1159583; fluorescence inhibition, % (test concentration not listed); M. tuberculosis hypoxia-regulated fluorescent reporter, fluorescence; in the data active means fluorescence inhibition mostly above about 23%, no sharp cut-off; inactive means mostly below about 17%
PfHsp40 yeast: rescue of PfHsp40-mediated yeast toxicity; S. cerevisiae expressing PfHsp40, growth rescue, ATP luminescence; growth rescue, % at 12.5 µM; hit rate 0.68% among 340,000; AID 504582; in the data active means growth rescue above about 28%, passing the limit was not always enough;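 further: yeast W303a lacking pdr1 and pdr3 grown in galactose medium; growth measured after three days at 30 °C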
RN4220 kill: kills Staphylococcus aureus RN4220; S. aureus RN4220 growth, OD600, 16 h; inhibition, % (test concentration not listed); hit rate 0.33% among 330,000; in the data active means inhibition above about 85%
ugtP null kill: compounds lethal to S. aureus RN4220 ugtP deletion mutant; OD600 growth, 16 h; growth inhibition, % (no concentration beside the values); hit rate 0.54% among 330,000; AID 1259309; in the data active means growth inhibition above about 68%
Numbers stand for hits; n = inactive; x = no result given; + = active, no number; ! = a repeat was not active.

SMILES	PriA SSB inh	DUSP3 inh	Mtb hypoxia inh	PfHsp40 yeast	RN4220 kill	ugtP null kill
S=C(NCCc1ccc(Cl)cc1)Nc1ccc(Cl)cc1Cl	n	n	n	70	100	99
COc1ccc2[nH]c3c(C)c4ccncc4c(C)c3c2c1	n	n	x	n	98	96
COc1cccc2c(SCC(=O)NN=Cc3ccccc3)cc(C)nc12	x	x	n	x	n	n
CC(=O)c1ccc(C(=O)N(CCCn2ccnc2)c2nc3c(C)cc(C)cc3s2)cc1	49	x	x	x	x	x
O=C(COc1ccc(Cl)cc1)Nc1ccccc1Cl	n	53.9	n	n	n	n
CN(C)CCCN(C(=O)c1ccco1)c1nc2c(F)cccc2s1	n	n	n	n	n	n
S=C(NCCCN1CCOCC1)Nc1ccc(Cl)cc1Cl	n	55	n	n	n	n
O=c1cc(Cc2nnc(SCc3cccc(C(F)(F)F)c3)n2-c2ccc(Cl)cc2)[nH]c(=O)[nH]1	n	x	x	x	x	x
C=C(C)CSc1nc2sc3c(c2c(=O)n1C1CCCCC1)CCN(C)C3	n	n	n	n	n	+
CCN1CCN(CCC(=O)Nc2cc(OC)cc(OC)c2)CC1	n	51	n	n	n	n
O=C(C1=C[C@H](c2ccc(Br)cc2)C[C@H](OCCCCO)O1)N1CCN(Cc2ccccc2)CC1	42	n	x	n	x	x
COc1ccc2c(c1)C1C=CCC1C(c1cc3c(cc1Br)OCO3)N2 (configuration not stated)	n	n	n	67.8	n	n
O=C(O)CCCc1c(-c2ccccn2)[nH]c2ccc(Br)cc12	n	x	x	x	x	x
O=C(Nc1ccccc1O)c1ccccc1O	n	n	n	n	n	n
CN1/C(=C\C(=O)COC(=O)c2ccc([N+](=O)[O-])o2)C(C)(C)c2ccccc21	n	n	n	36	n	n
Oc1ccccc1-c1ccn[nH]1	n	x	n	n	n	n
CCOc1ccc(S(=O)(=O)n2cc(F)c(=O)[nH]c2=O)cc1	n	n	n	143.9	n	n
CC1COc2ccccc2N1S(=O)(=O)c1ccc(Cl)cc1 (configuration not stated)	n	n	n	32	n	n
c1ccc(-c2nn[nH]n2)cc1	n	n	n	n	n	n
Cc1ccc2sc(N(CCCn3ccnc3)C(=O)c3ccco3)nc2c1C	88	x	x	x	x	x
Cc1ccc2c(c1)c1cccc3c1n2CCN3CCC(N)=O	58	n	x	n	x	x
C=CCNC(=O)CSCc1ccc(Br)cc1	n	n	n	n	n	n
Cc1c(C2C(C#N)=C(N)N(c3ccccc3C#N)C3=C2C(=O)CCC3)cnn1C (configuration not stated)	38	n	n	n	n	n
COc1ccc(-c2nc(N3CCN(C)CC3)sc2-c2ccc(OC)cc2)cc1	n	n	n	n	n	99
O=C(Cc1csc(SCC(=O)c2ccccc2)n1)NCc1ccco1	n	x	x	x	x	x
SMILES	PriA SSB inh	DUSP3 inh	Mtb hypoxia inh	PfHsp40 yeast	RN4220 kill	ugtP null kill
Oc1c(Cl)cc(Cl)cc1/C=N/NC(=S)NC1CC2C=CC1C2 (configuration not stated)	x	n	x	132	x	x
CNC(=O)Cc1cn(Cc2cc(OC)cc(OC)c2)c2ccccc12	n	x	x	x	x	x
Cc1cc(O)c(C(C)C)cc1N=Nc1ccccc1C(=O)O	n	n	51	n	n	n
O=C(CCC1CCCC1)Nc1ccc2c(c1)N(C(=O)c1ccco1)CC2	n	x	x	x	x	x
COc1ccc(C=NNC(=O)c2ccncc2)cc1CN1CCN(c2ccc(F)cc2)CC1	n	x	x	x	n	n
CCC(CC)C(=O)Nc1c(C(=O)N2CCN(c3ccccc3)CC2)oc2ccccc12	n	n	n	n	n	n
COc1ccc(C=Nc2c(-c3ccc(OC)cc3)nc3n2CCS3)cc1	56	x	n	x	n	n
COc1ccc(-c2cc(C(F)(F)F)nc(N3CCCCCC3)n2)cc1	n	n	n	n	n	95
Cn1c(O)c(/C=C/C=Nc2ccccc2)c(=O)n(C)c1=S	x	54	n	n	n	n
O=C(Cc1ccc(Cl)cc1)Oc1cccc2cccnc12	n	n	n	n	n	89
COC(=O)[C@]1(Cc2ccccc2)N[C@H](CN(C)C(=O)c2ccccc2)[C@@H]2C(=O)N(Cc3ccccc3)C(=O)[C@@H]21	n	x	x	n	x	x
Cc1csc(CN2CCN(C(=O)c3ccc(Cl)cc3)CC2)n1	n	x	x	x	x	x
O=C(C1CCCCC1)N1CCc2ccccc21	n	n	n	n	n	n
CCn1c(=O)c(C(=O)NNC(=O)c2ccccc2Cl)c(O)c2ccccc21	n	n	n	34	n	n
CC(=O)c1cccc(NC(=O)c2sc3nc4c(c(-c5cccnc5)c3c2N)CCCC4)c1	n	x	x	x	x	x
O=C(O)C1=CC(c2ccc(C(F)(F)F)cc2)CC(OCc2ccc(CO)cc2)O1 (configuration not stated)	x	x	n	x	n	n
O=C(Cc1csc(Nc2ccccc2)n1)N1CCN(Cc2ccc3c(c2)OCO3)CC1	n	x	x	x	x	x
CCOC1OC(C(=O)O)=CC(c2ccc(C(F)(F)F)cc2)C1CCCO (configuration not stated)	x	x	n	x	n	n
Cc1ccc(C)c(-c2nnc(NC(=O)c3ccc(S(=O)(=O)N4CCc5ccccc54)cc3)o2)c1	n	x	x	x	x	x
Oc1ccc(-c2ccc(O)c3ncccc23)c2cccnc12	n	x	x	x	x	x
Cc1onc(-c2ccccc2Cl)c1C(=O)NCC1(c2cccs2)CCCC1	n	x	x	x	x	x
COc1ccc(CCn2c(NCc3ccco3)nc3c2c(=O)[nH]c(=O)n3C)cc1	n	n	x	n	n	n
CCS(=O)(=O)N1CCCc2ccc(NC(=O)c3c(-c4ccccc4Cl)noc3C)cc21	n	x	x	x	x	x
COc1cccc(OCCN2CCN(c3nc(NCc4ccco4)c4ccccc4n3)CC2)c1	n	x	x	x	x	x
COc1ccc(C(=O)N/C(=C/c2cccs2)C(=O)NCCCn2ccnc2)cc1OC	n	53	n	n	n	n
SMILES	PriA SSB inh	DUSP3 inh	Mtb hypoxia inh	PfHsp40 yeast	RN4220 kill	ugtP null kill
CC(C)C(=O)Nc1c(C(=O)N2CCN(c3ncccn3)CC2)oc2ccccc12	n	52.7	n	n	n	n
Cc1ccc(-c2csc3nc4cc(C(N)=O)ccc4c(=O)n23)cc1	n	n	n	n	n	n
O=C(NC1CCCC(O)C1)NC(c1ccccc1)c1ccccc1 (configuration not stated)	n	x	x	x	x	x
O=C(C[n+]1ccccc1)N/N=C/c1cc(Br)cc(Br)c1O	x	n	x	n	x	x
CCOC(=O)[C@@H]1[C@H]2COc3ccccc3[C@H]2N2C(=O)N(c3ccc(F)cc3)C(=O)[C@]12C	n	n	x	n	x	x
Fc1ccc(NC(=S)NN=Cc2ccccc2Cl)cc1	n	x	n	n	n	86
COc1ccc(O)c(C=NNC(=O)c2ccc(CSc3nc(C)cc(C)n3)cc2)c1	n	x	n	x	n	n
CC(C)=NNC(=O)c1c(O)c2ccccc2[nH]c1=O	n	n	n	100.3	n	n
Cc1ccc(S(=O)(=O)N2[C@@H](c3ccc(Cl)cc3)C(C(=O)O)=CC[C@H]2c2ccc(Cl)c(Cl)c2)cc1	n	x	x	304	x	x
COc1ccc(CCC(=O)N2CCN(c3ccc4nnc(C5CC5)n4n3)CC2)cc1	n	x	x	x	x	x
CSc1nnc(CNC(=O)c2ccccc2C(F)(F)F)n1-c1ccc(F)cc1	n	x	x	x	x	x

Bioassay records as filed in PubChem BioAssay.
